Prostate diff: activators of LNCaP prostate cell differentiation | flow cytometry side scatter, 4 d | side scatter shift, % at 10 µM | 24,000 tested, 0.56% active | AID 795;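 active means side scatter shift above 30%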;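 further: androgen-responsive LNCaP prostate cancer cells in charcoal-stripped serum medium; higher shift means more granular cells and more differentiation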
S aureus QS inh: blocks AIP-induced quorum sensing reporter in S. aureus; S. aureus RN6390 RNAIII-GFP reporter, flow cytometry 3 h; inhibition, % at 2 µM; 24,000 tested, 0.3% active; AID 527;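 active means share of bacteria positive for the green fluorescent reporter and its mean brightness both inhibited by 50% or more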
FPRL1 binder: ligands of human FPRL1, also counter-screen for FPR ligands | P25090 | FPRL1-expressing cells, fluorescent ligand binding inhibition, flow cytometry | inhibition, % (no concentration beside the values) | 24,000 tested, 0.3% active
FPR binder: human FPR ligand, with FPRL1 counter-screen; P21462; FPR-expressing cells, fluorescent ligand binding, flow cytometry; inhibition, % (no concentration beside the values); 24,000 tested, 0.74% active; AID 440
Target sequence (P21462 whole entry, looked up): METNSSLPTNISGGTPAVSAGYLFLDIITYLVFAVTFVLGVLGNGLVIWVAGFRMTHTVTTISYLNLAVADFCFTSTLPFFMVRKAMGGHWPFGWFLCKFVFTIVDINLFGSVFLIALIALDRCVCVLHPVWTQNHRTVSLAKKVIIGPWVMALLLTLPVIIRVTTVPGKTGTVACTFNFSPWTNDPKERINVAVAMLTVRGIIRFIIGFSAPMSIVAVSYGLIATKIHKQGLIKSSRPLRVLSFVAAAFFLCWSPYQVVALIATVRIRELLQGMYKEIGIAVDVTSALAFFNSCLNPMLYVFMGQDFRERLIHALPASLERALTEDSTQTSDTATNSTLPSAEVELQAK
A number is an active result. Rows were chosen to be rich in hits. Some 1.7% of all compounds tested hit in one or more screens of this group. Unless noted, no stated cut-off is given here; in the data, active means inhibition above about 30%; inconclusive means no clear call, values can overlap the other calls; inactive means below that.

O=c1cc(N2CCc3ccccc32)[nH]c(=O)n1Cc1ccc(F)cc1 was read as Prostate diff inactive, S aureus QS inh inactive, FPRL1 binder inactive and FPR binder 43.
For CCN(CC)c1ccc(-c2c(C#N)c(N)nc(OC)c2C#N)cc1 the results were Prostate diff inactive, S aureus QS inh inactive, FPRL1 binder inactive and FPR binder inactive.
Screening CCOC(=O)C1=C(C)NC(C)=C(C(=O)OC)C1c1cccc(Cl)c1Cl (stereo not given) returned Prostate diff inactive, S aureus QS inh 54, FPRL1 binder inactive and FPR binder inactive.
Screening CCOc1cccc(/C(O)=C2/C(=O)C(=O)N(CCOC)C2c2ccc(C)o2)c1 (stereo not given) returned FPRL1 binder inactive and FPR binder 51.
`COc1cc(C(=O)NCc2nnc(SCC(=O)N3CCc4ccccc43)o2)cc(OC)c1OC` gave Prostate diff inactive, S aureus QS inh inactive, FPRL1 binder inactive and FPR binder inactive.
Screening COc1ccc(NC(=O)CCc2ccccc2)cc1NC(=O)c1ccco1 returned Prostate diff inactive, S aureus QS inh inactive, FPRL1 binder inactive and FPR binder inactive.
`Cc1oc(-c2ccc(Cl)cc2)nc1CN1CCC(C(=O)N2CCc3ccccc3C2)CC1` gave Prostate diff inactive, S aureus QS inh inactive, FPRL1 binder inactive and FPR binder inactive.
CC(CCc1ccccc1)NC(=O)C1CCN(S(=O)(=O)c2cnc[nH]2)CC1 (stereo not given) was read as Prostate diff inactive, S aureus QS inh inactive, FPRL1 binder inactive and FPR binder inactive.
COC(=O)c1c(-c2cccs2)csc1NC(=O)CN1CCOCC1 was read as Prostate diff inactive, S aureus QS inh inactive, FPRL1 binder inactive and FPR binder inactive.
Screening COc1ccccc1N1CSC2=C(C#N)C(c3ccc(SC)cc3)CC(=O)N2C1 (stereo not given) returned Prostate diff inactive, S aureus QS inh inactive, FPRL1 binder inactive and FPR binder inactive.
COc1ccc(-n2nnc3c(SCC(=O)N4CCN(c5ccccc5)CC4)ncnc32)cc1 was read as Prostate diff inactive, S aureus QS inh inactive, FPRL1 binder inactive and FPR binder inactive.
`COc1ccc(Nc2nc(-c3sc(N)nc3C)cs2)cc1` gave Prostate diff inactive, S aureus QS inh 56, FPRL1 binder inactive and FPR binder inactive.
For CC(C)CN(CC(C)C)C(=O)CS(=O)(=O)Cc1ccccc1 the results were Prostate diff inactive, S aureus QS inh inactive, FPRL1 binder inactive and FPR binder 63.
Screening COc1ccc(-c2nnc(Nc3nc4c(OC)cccc4s3)o2)c(OC)c1 returned Prostate diff inactive, S aureus QS inh inactive, FPRL1 binder inactive and FPR binder 62.
`O=C(Cc1coc(-c2ccc(F)cc2)n1)NC1CCCCC1` gave Prostate diff inactive, S aureus QS inh inactive, FPRL1 binder inactive and FPR binder inactive.
Screening O=C(Nc1ccc(Nc2ccccc2)cc1)c1ccc(Br)o1 returned FPRL1 binder 34 and FPR binder inactive.
`C=CCOC(=O)c1sc(N2C(=O)c3oc4ccccc4c(=O)c3C2c2ccco2)nc1C` (stereo not given) gave Prostate diff inactive, S aureus QS inh inactive, FPRL1 binder inactive and FPR binder inactive.
c1ccc(-c2nc(N3CCCCCC3)nc(-n3ccnc3)n2)cc1 was read as Prostate diff inactive, S aureus QS inh inactive, FPRL1 binder inactive and FPR binder inactive.
O=C(O)c1ccc(S(=O)(=O)Cc2ccccc2)cc1 was read as Prostate diff inactive, S aureus QS inh inactive, FPRL1 binder inactive and FPR binder inactive.
Screening N=c1n(CCN2CCCCC2)c2ccccc2n1CC(O)COc1ccccc1 (stereo not given) returned Prostate diff 64, S aureus QS inh inactive, FPRL1 binder inactive and FPR binder inactive.
Cc1ccc(C2/C(=C(/O)c3ccccc3)C(=O)C(=O)N2CCN2CCOCC2)o1 (stereo not given) was read as FPRL1 binder inactive and FPR binder inactive.
`O=C1SC(SC(=Nc2ccccc2)Nc2ccccc2)C(=O)N1c1ccccc1` (stereo not given) gave S aureus QS inh inactive.
Screening Cc1oc(-c2cccc(Cl)c2)nc1CN1CCC(C(=O)N2CCN(c3ccccc3F)CC2)CC1 returned Prostate diff 34, S aureus QS inh inactive, FPRL1 binder inactive and FPR binder inactive.
COC(=O)C1=C(C)NC(=O)CC1c1cccc(Cl)c1Cl (stereo not given) was read as Prostate diff inactive, S aureus QS inh inactive, FPRL1 binder inactive and FPR binder inactive.
Cc1nc2c(-c3ccccc3)c(C)nn2c(C)c1CCC(=O)NCc1ccco1 was read as Prostate diff inactive, S aureus QS inh inactive, FPRL1 binder inactive and FPR binder inactive.
For c1ccc(-c2ccc(C(c3ccccc3)n3ccnc3)cc2)cc1 (stereo not given) the results were Prostate diff inactive, S aureus QS inh 58, FPRL1 binder inactive and FPR binder inactive.
COc1ccc(-c2cc(C(F)(F)F)nc(NC3CCCC3)n2)cc1OC was read as Prostate diff inactive, S aureus QS inh inactive, FPRL1 binder 32 and FPR binder inactive.
Screening CCN(CC)c1ccc(C=N/C(C#N)=C(\N)C#N)cc1 returned Prostate diff inactive, S aureus QS inh inactive, FPRL1 binder 68 and FPR binder inactive.
For O=C(NCc1ccccc1)c1cnc2n(c1=O)CCS2 the results were Prostate diff inactive, S aureus QS inh inactive, FPRL1 binder inactive and FPR binder inactive.
Screening COc1ccc(S(=O)(=O)NC(C)C(=O)Nc2cccc(C(C)=O)c2)cc1 (stereo not given) returned Prostate diff inactive, S aureus QS inh inactive, FPRL1 binder 47 and FPR binder inactive.
Screening CCOC(=O)c1c(-c2ccc(C)o2)csc1NC(=O)CN1CCN(CC)CC1 returned Prostate diff 34, S aureus QS inh inactive, FPRL1 binder inactive and FPR binder inactive.
`O=C(NCCCc1ccccc1)c1cnc2n(c1=O)CCS2` gave Prostate diff inactive, S aureus QS inh 56, FPRL1 binder inactive and FPR binder inactive.
For O=C(Cc1coc(-c2ccc(F)cc2)n1)N1CCOCC1 the results were Prostate diff 30, S aureus QS inh inactive, FPRL1 binder inactive and FPR binder inactive.
`COC(=O)C(C)NS(=O)(=O)c1ccc(NC(C)=O)cc1` (stereo not given) gave Prostate diff inactive, S aureus QS inh inactive, FPRL1 binder inactive and FPR binder inactive.
For Cc1cc(O)c(NC(=O)c2ccc(Br)o2)cc1C the results were Prostate diff inactive, S aureus QS inh inactive, FPRL1 binder inactive and FPR binder inactive.
For CC1(C)S[C@@H]2[C@H](NC(=O)[C@H](N)c3ccccc3)C(=O)N2[C@H]1C(=O)O the results were Prostate diff inactive, S aureus QS inh 50, FPRL1 binder inactive and FPR binder inactive.
For CC1(C)S[C@@H]2[C@H](NC(=O)C(C(=O)O)c3ccccc3)C(=O)N2[C@H]1C(=O)O (stereo not given in full) the results were Prostate diff inactive, S aureus QS inh inactive, FPRL1 binder inactive and FPR binder inactive.
`O=C(Nc1ccc(F)cc1)N(CCCN1CCOCC1)Cc1cc2cc3c(cc2[nH]c1=O)OCO3` gave Prostate diff inactive, S aureus QS inh inactive, FPRL1 binder inactive and FPR binder inactive.

Screening data: PubChem BioAssay, NMMLSC
